From publication PMC5540273 (PLoS ONE, 2017)

Key:
Conditions in all cases: concentration: 1 μM, replicates: in singlicate; n = 1
PLK2 = test system: PLK2
PLK3 = test system: PLK3
PLK4 = test system: PLK4
PRKCD = test system: PRKCD
PRKCE = test system: PRKCE
PRKCH = test system: PRKCH
PRKCI = test system: PRKCI
PRKCQ = test system: PRKCQ
PRKD1 = test system: PRKD1
PRKD2 = test system: PRKD2
PRKD3 = test system: PRKD3
PRKG1 = test system: PRKG1
PRKG2 = test system: PRKG2
PRKR = test system: T1, PRKR
T1 construct: gene EIF2AK2

PRKX = test system: PRKX
PRP4 = test system: PRP4
PYK2 = test system: T2, PYK2
T2 construct: gene PTK2B

QSK = test system: QSK
RAF1 = test system: RAF1
RET = test system: RET
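Further: KINOMEscan kinase panel screen.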

| SMILES | %Inh (PLK2) [%] | %Inh (PLK3) [%] | %Inh (PLK4) [%] | %Inh (PRKCD) [%] | %Inh (PRKCE) [%] | %Inh (PRKCH) [%] | %Inh (PRKCI) [%] | %Inh (PRKCQ) [%] | %Inh (PRKD1) [%] | %Inh (PRKD2) [%] | %Inh (PRKD3) [%] | %Inh (PRKG1) [%] | %Inh (PRKG2) [%] | %Inh (PRKR) [%] | %Inh (PRKX) [%] | %Inh (PRP4) [%] | %Inh (PYK2) [%] | %Inh (QSK) [%] | %Inh (RAF1) [%] | %Inh (RET) [%] |
| --- | --- | --- | --- | --- | --- | --- | --- | --- | --- | --- | --- | --- | --- | --- | --- | --- | --- | --- | --- | --- |
| O=C(Nc1n[nH]c2nc(-c3ccccc3)ccc12)C1CC1 [SB-708999] | 0 | 0 | 17 | 0 | 2 | 24 | 27 | 0 | 0 | 7 | 0 | 1 | 0 | 0 | 5 | 7 | 0 | 0 | 23 | 32 |
| CN(c1ccc2c(c1)nc(NCc1ccccc1)n2C)c1ccnc(Nc2ccc(CS(C)(=O)=O)cc2)n1.Cl [GW811603] | 0 | 79 | 62 | 100 | 36 | 0 | 0 | 0 | 0 | 0 | 0 | 3 | 4 | 1 | 0 | 22 | 21 | 0 | 97.5 | 99.9 |
| CN1CCN(Cc2ccc(NC(=O)Nc3ccc(N(C)c4ccnc(Nc5ccc(CS(C)(=O)=O)cc5)n4)cc3)cc2)CC1.Cl [GW827654] | 12 | 3 | 90 | 5 | 5 | 0 | 23 | 38 | 23 | 27 | 0 | 0 | 0 | 0 | 22 | 33 | 88 | 0 | 0 | 100 |
| Fc1cc(Cl)ccc1Nc1ccnc2cc(-c3ccc(CN4CCOCC4)o3)ccc12 [GW560109] | 0 | 0 | 81 | 0 | 5 | 3 | 22 | 31 | 0 | 2 | 19 | 25 | 0 | 0 | 24 | 44 | 5 | 70 | 11 | 99.8 |
| CNc1nccc(-c2ccc3c(N)n[nH]c3c2)n1 [GSK2206003] | 0 | 0 | 0 | 27 | 15 | 25 | 17 | 9 | 19 | 20 | 35 | 25 | 76 | 8 | 53 | 32 | 12 | 0 | 0 | 80 |
| Cl.Cl.NC(CNC(=O)c1cc(Br)c(-c2ccnc3[nH]ccc23)s1)c1ccccc1 (stereo not drawn) [GSK1322949] | 74 | 48 | 41 | 76 | 93.1 | 92.6 | 36 | 74 | 0 | 24 | 62 | 98.5 | 98.4 | 6 | 92.5 | 87 | 32 | 22 | 0 | 30 |
| CN(C)CCNS(=O)(=O)c1ccc(-c2ccnc3[nH]ccc23)cc1 [GSK977620] | 0 | 0 | 1 | 83 | 88 | 82 | 21 | 62 | 0 | 10 | 11 | 95.4 | 97.4 | 0 | 68 | 0 | 20 | 8 | 1 | 2 |
| O=C1NC(=O)C(c2ccccc2Cl)=C1Nc1cccc(Cl)c1 [SB-342409] | 0 | 0 | 0 | 0 | 42 | 0 | 9 | 100 | 0 | 0 | 22 | 0 | 0 | 0 | 15 | 0 | 5 | 5 | 37 | 1 |
| CCn1cnc2c(NCc3ccccc3)ncnc21 [SKF-96418] | 25 | 34 | 1 | 3 | 29 | 0 | 0 | 0 | 0 | 0 | 0 | 0 | 0 | 8 | 0 | 41 | 0 | 10 | 17 | 0 |
